Results from PubChem BioAssay AID1159580 (chemical genetic matrix, 2015).
About 2,000 (36%) of roughly 5,500 compounds were called active. Another 18% or so got no clear call; they are omitted. No stated cut-off is given here; in the data, active means normalized growth mostly below about 0.91 (no sharp cut-off); inconclusive means no clear call, values can overlap the other calls; inactive means mostly above about 0.92. The list shows a part of the results.

Experiment: chemical genetic growth profiling, strain panel (AID 1159580);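 further: tested at 20 µM; growth read once vehicle control cultures reached saturation at 30 °C; 1 = growth at the plate median or of vehicle wells; lower values mean less growth of the strain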
Details: S. cerevisiae deletion strains, growth OD

Measured: normalized growth

CN(C)c1ccc2nc3ccc(=[N+](C)C)cc-3sc2c1
active: locus YDL005C, strain med2, active compounds read low 1.1 [resistant] | locus YDR195W, strain ref2 1.25 [resistant] | locus YDR392W, strain spt3, active compounds read low 0.624 | locus YGL167C, strain pmr1, active compounds read low 1.09 [resistant] | locus YGL253W, strain hxk2, active compounds read low 1.11 [resistant] | locus YHR013C, strain ard1, active compounds read low 1.18 [resistant] | locus YHR027C, strain rpn1, active compounds read low 1.08 [resistant] | locus YJR066W, strain TOR1, active compounds read low 0.576 | locus YKR091W, strain srl3, active compounds read low 1.07 [resistant] | locus YLL041C, strain sdh2, active compounds read low 1.08 [resistant] | locus YNL183C, strain NPR1, active compounds read low 0.543 | locus YNL209W, strain ssb2, active compounds read low 1.08 [resistant]
inactive: locus YAL021C, strain ccr4, active compounds read low 0.991 | locus YAL026C, strain drs2, active compounds read low 1.01 | locus YAL030W, strain snc1, active compounds read low 1.06 | locus YBL061C, strain skt5, active compounds read low 1.05 | locus YBR009C, strain hhf1, active compounds read low 1.04 | locus YBR023C, strain chs3, active compounds read low 1.07 | locus YBR171W, strain sec66, active compounds read low 1.08 | locus YBR231C, strain swc5, active compounds read low 0.995 | locus YBR279W, strain paf1, active compounds read low 1.07 | locus YCL011C, strain gbp2, active compounds read low 1.04 | locus YCL016C, strain dcc1, active compounds read low 1.02 | locus YCL069W, strain vba3, active compounds read low 1.08 | locus YCR088W, strain abp1, active compounds read low 1.07 | locus YDL040C, strain nat1, active compounds read low 1.05 | locus YDR001C, strain nth1, active compounds read low 1.06 | locus YDR069C, strain doa4, active compounds read low 1.06 | locus YDR137W, strain rgp1, active compounds read low 1 | locus YDR159W, strain sac3, active compounds read low 1.03 | locus YDR297W, strain sur2, active compounds read low 1.07 | locus YDR334W, strain swr1, active compounds read low 1.05 | locus YDR335W, strain msn5, active compounds read low 1.07 | locus YEL003W, strain gim4, active compounds read low 0.974 | locus YEL037C, strain rad23, active compounds read low 1.06 | locus YEL061C, strain CIN8 (second series), active compounds read low 1.04 | locus YER015W, strain faa2, active compounds read low 1.05 | locus YER016W, strain bim1, active compounds read low 1.05 | locus YER111C, strain swi4, active compounds read low 1.08 | locus YER155C, strain BEM2 (second series), active compounds read low 0.941 | locus YFR010W, strain ubp6, active compounds read low 1.06 | locus YGL173C, strain kem1, active compounds read low 1.05 | locus YGL227W, strain vid30, active compounds read low 1.08 | locus YGL240W, strain doc1, active compounds read low 1 | locus YHR030C, strain SLT2, active compounds read low 0.994 | locus YHR079C, strain IRE1, active compounds read low 1.02 | locus YHR142W, strain chs7, active compounds read low 1.07 | locus YJL092W, strain hpr5, active compounds read low 1.05 | locus YJL095W, strain BCK1 (second series), active compounds read low 1.07 | locus YJL095W, strain BCK1, active compounds read low 1.05 | locus YJL115W, strain asf1, active compounds read low 1.07 | locus YJL129C, strain trk1, active compounds read low 1.08 | locus YJL154C, strain vps35, active compounds read low 1.06 | locus YJL164C, strain tpk1, active compounds read low 1.04 | locus YJL166W, strain qcr8, active compounds read low 1.02 | locus YKL160W, strain elf1, active compounds read low 1.03 | locus YKR026C, strain gcn3, active compounds read low 1.07 | locus YLL001W, strain dnm1, active compounds read low 1.05 | locus YLL026W, active compounds read low 1.05 | locus YLR027C, strain aat2, active compounds read low 1.05 | locus YLR113W, strain HOG1, active compounds read low 1.07 | locus YLR221C, strain rsa3, active compounds read low 1.04 | locus YLR258W, strain gsy2, active compounds read low 1.04 | locus YLR262C, strain YPT6 (second series), active compounds read low 1.1 | locus YLR320W, strain mms22, active compounds read low 0.993 | locus YLR342W, strain FKS1, active compounds read low 1.06 | locus YLR357W, strain rsc2, active compounds read low 1.12 | locus YLR370C, strain arc18, active compounds read low 1.05 | locus YLR384C, strain iki3, active compounds read low 1.07 | locus YML120C, strain ndi1, active compounds read low 1.04 | locus YMR058W, strain fet3, active compounds read low 0.985 | locus YMR125W, strain sto1, active compounds read low 1.09 | locus YMR129W, active compounds read low 1.05 | locus YMR205C, strain PFK2, active compounds read low 1.03 | locus YMR231W, strain pep5, active compounds read low 1.04 | locus YNL071W, strain lat1, active compounds read low 0.992 | locus YNL248C, strain rpa49, active compounds read low 1.11 | locus YNL322C, strain KRE1 (second series), active compounds read low 1.04 | locus YNR049C, strain mso1, active compounds read low 1.05 | locus YOR001W, strain rrp6, active compounds read low 1.06 | locus YOR070C, strain gyp1, active compounds read low 1.05 | locus YOR080W, strain dia2, active compounds read low 1.06 | locus YOR083W, strain WHI5, active compounds read low 1.05 | locus YOR106W, strain vam3, active compounds read low 0.994 | locus YOR231W, strain MKK1, active compounds read low 1.01 | locus YOR265W, strain rbl2, active compounds read low 1.04 | locus YOR270C, strain vph1, active compounds read low 0.983 | locus YOR290C, strain snf2, active compounds read low 1.03 | locus YPL051W, strain arl3, active compounds read low 0.979 | locus YPL078C, strain atp4, active compounds read low 1.05 | locus YPL106C, strain sse1, active compounds read low 1.05 | locus YPL240C, strain hsp82, active compounds read low 1.06 | locus YPL256C, strain CLN2, active compounds read low 1.02

S=C(NC1CCCCC1)N1CCC(c2cnc[nH]2)CC1
inactive: locus YAL040C, strain CLN3, active compounds read low 1.01 | locus YCL061C, strain MRC1 (second series), active compounds read low 0.998 | locus YDR363W, strain ESC2, active compounds read low 1.01 | locus YER002W, strain NOP16, active compounds read low 0.994 | locus YJR075W, strain HOC1, active compounds read low 1 | locus YMR263W, strain SAP30, active compounds read low 1.01 | locus YMR307W, strain GAS1, active compounds read low 0.996 | locus YNL128W, strain TEP1, active compounds read low 0.984 | locus YNL175C, strain NOP13, active compounds read low 1 | locus YNL197C, strain WHI3, active compounds read low 0.974 | locus YNL224C, strain SQS1, active compounds read low 0.986 | locus YOR083W, strain WHI5 (second series), active compounds read low 1.02 | locus YPL055C, strain LGE1, active compounds read low 0.993
